In paper PMC4336329 (PLoS ONE, 2015):
The campaign covered roughly 310,000 compounds. About 14,000 (4.5%) showed an effect of 50% or more. The effect is printed as a negative number. The entries come from a sample that favours strong results as a whole.

Target: human ether-à-go-go-related gene (hERG) potassium channel (human, UniProt Q12809)
Experiment: primary screen, population patch clamp on CHO cells stably expressing hERG; higher = less effect of the substance
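Note: peak tail current of the secondary pulse compared with the same well before compound.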

Chain of human ether-à-go-go-related gene (hERG) potassium channel (Q12809 whole entry, looked up): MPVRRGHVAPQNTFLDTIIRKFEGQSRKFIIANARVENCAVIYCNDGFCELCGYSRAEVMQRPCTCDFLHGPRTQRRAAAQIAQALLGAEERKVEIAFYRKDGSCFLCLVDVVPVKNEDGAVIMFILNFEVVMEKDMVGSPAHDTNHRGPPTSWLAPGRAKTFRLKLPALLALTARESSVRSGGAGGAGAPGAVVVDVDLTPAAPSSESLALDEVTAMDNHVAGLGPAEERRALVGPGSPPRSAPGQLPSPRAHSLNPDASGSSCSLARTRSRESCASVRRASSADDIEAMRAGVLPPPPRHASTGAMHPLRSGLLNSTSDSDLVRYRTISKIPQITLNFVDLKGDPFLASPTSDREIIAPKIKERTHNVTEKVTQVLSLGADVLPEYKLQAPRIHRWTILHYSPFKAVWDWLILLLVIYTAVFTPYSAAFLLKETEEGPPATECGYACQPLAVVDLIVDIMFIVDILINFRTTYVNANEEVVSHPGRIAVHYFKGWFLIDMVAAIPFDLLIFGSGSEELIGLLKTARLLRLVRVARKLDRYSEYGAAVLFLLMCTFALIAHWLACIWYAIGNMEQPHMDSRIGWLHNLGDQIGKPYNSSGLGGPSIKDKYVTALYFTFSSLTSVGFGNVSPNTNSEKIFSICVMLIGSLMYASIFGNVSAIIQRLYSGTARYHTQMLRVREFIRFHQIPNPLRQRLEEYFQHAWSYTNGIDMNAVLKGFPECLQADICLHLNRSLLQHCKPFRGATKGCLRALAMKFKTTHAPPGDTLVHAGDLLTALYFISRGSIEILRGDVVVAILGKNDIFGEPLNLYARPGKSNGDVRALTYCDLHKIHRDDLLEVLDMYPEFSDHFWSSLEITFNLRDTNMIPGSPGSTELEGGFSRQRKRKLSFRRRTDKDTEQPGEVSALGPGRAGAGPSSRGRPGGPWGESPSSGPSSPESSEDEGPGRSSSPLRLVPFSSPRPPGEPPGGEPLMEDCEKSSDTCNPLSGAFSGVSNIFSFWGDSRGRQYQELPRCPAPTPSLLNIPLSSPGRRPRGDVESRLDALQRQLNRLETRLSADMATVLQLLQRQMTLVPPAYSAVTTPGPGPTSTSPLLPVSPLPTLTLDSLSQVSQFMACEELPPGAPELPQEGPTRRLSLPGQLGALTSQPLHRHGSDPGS

SMILES | hERG current change (%, negative = inhibition) at 10uM [%]
COC(=O)c1ccc(OCC(O)CN2CCN(C(=O)c3ccco3)CC2)cc1.O=C(O)C(=O)O (stereo not shown) | -25.3
CC(C)(C)CN1CCNC(=O)C1CC(=O)NCCc1ccccc1F (stereo not shown) | 4.25
O=C(COC(=O)CCc1ccc(S(=O)(=O)N2CCOCC2)cc1)NC1CCCCCC1 | -10.8
CN(C)c1ccc(CNc2ncc(Br)cc2Br)cc1 | -3.62
CCCCC(=O)Nc1cc(C)c2c(=O)oc3ccccc3c2n1 | 4.39
CN(C)c1ccc2c3c(ccc(N(C)C)c13)COC2 | -34.8
O=C(/C=C/c1ccc(OC(F)F)cc1)Nc1cccc(S(=O)(=O)N2CCOCC2)c1 | 14.2
O=C(COn1nnc2ccc(S(=O)(=O)N3CCOCC3)cc21)NCCc1ccccc1 | -8.87
O=C(NCCCN1CCOCC1)c1ccccc1N1C(=O)[C@@H]2Cc3c([nH]c4ccccc34)C(c3ccc(F)cc3)N2C1=O (stereo partly shown) | -68
Cc1ccc(C(=O)N/C(=C/c2ccco2)C(=O)N2CCOCC2)cc1 | -12.7
Cc1c(Cl)cccc1NC(=O)CSc1nc(=O)n(CCCN2CCOCC2)c2c1CCC2 | -47.1
OCCN1CCOCCOc2ccccc2OCCOCC1 | 1.57
Cc1nc2c(-c3ccccc3)c(C)nn2c(C)c1CC(=O)O | 5.02
CCOc1ccccc1N(CC(=O)NC1CCCC1)C(=O)CCCC(=O)Nc1ccccn1 | -8.6
O=C(CSc1nc2c(sc3ccccc32)c(=O)n1CCO)NCc1ccco1 | -18.2
COC(=O)c1ccc(C(=O)OC)c(NC(=O)CCS(=O)(=O)Cc2ccccc2)c1 | -2.41
Cc1sc2ncnc(N3CCN(C(=O)c4ccco4)CC3)c2c1C | -61.8
Cc1ccc(C(=O)N/C(=C/c2ccco2)C(=O)NCCc2c[nH]c3ccccc23)cc1 | -46
O=C1Nc2cc(C(=O)NCCCN3CCCC3)ccc2S/C1=C\c1ccccc1 | -51.4
Cc1ccc(SCCC(=O)Nc2ccccc2Br)cc1 | 12.8
CN(Cc1ccc(OC(F)F)cc1)Cc1nc2c(Br)cc(Br)cc2c(=O)[nH]1 | -5.29
Cc1ccccc1C(=O)N1CCC(C(=O)N(C)CCOc2ccccc2)CC1 | 9.06
COc1ccc(-c2noc(CN(C)S(=O)(=O)c3ccc(Cl)cc3)n2)cc1OC | -9.85

SMILES | hERG current change (%, negative = inhibition) at 10uM [%]
O=C(NC1CCCC1)C(=O)N(Cc1cccnc1)C(C(=O)NCC1CCCO1)c1ccco1 (stereo not shown) | 38.2
CCOc1cc(CNCCSc2nnnn2C)cc(Br)c1OCc1ccccc1.Cl | -23.1
CCOc1ccc(NC(=O)COc2ccc3c(c2)OCO3)cc1 | 1.04
Cc1cccc(NC(=O)C(=O)C2C(=O)Nc3ccccc32)c1 (stereo not shown) | 4.05
CCOC(=O)C1CCN(CC(O)COC(CC)c2ccccc2)CC1.Cl (stereo not shown) | -63.7
Cc1ccc(NCc2nnc(SCC(=O)Nc3cccc(O)c3)n2CC2CCCO2)c(C)c1 (stereo not shown) | -68.2
O=S(=O)(c1cccs1)N1CCN(c2ccccc2Cl)CC1 | 9.51
c1csc(Cn2c(-c3cccs3)nc3ccccc32)c1 | -68.6
COc1ccc(S(=O)(=O)N(CC(=O)NC2CC2)c2ccc(C)cc2)cc1 | -0.125
CCOC(=O)C1CCN(S(=O)(=O)c2ccc3[nH]c(=O)oc3c2)CC1 | -30.9
CC(C)c1ccc(NC2CCCN(C(=O)c3cnc4ccccn4c3=O)C2)cc1 (stereo not shown) | 12
Cc1ccc(N2CC(C(=O)NCCN3CCOCC3)CC2=O)cc1 (stereo not shown) | 8.92
O=C(Oc1ccc(N2C(=O)C3C4CCC(C4)C3C2=O)cc1)c1ccco1 (stereo not shown) | 13.2
Cc1ccc(C)c(N2CCN(S(=O)(=O)c3ccc4c(c3)CC(=O)N4C)CC2)c1 | -19.4
Cc1nc2c(c3c1[nH]c1ccccc13)C(=O)CC(C)(C)C2 | -0.41
CCCCNC(=O)c1cn(CC)c2ccc(S(=O)(=O)N3CCCC3)cc2c1=O | -38.1
O=C(Nc1cccc(-c2cccc(Cl)c2)c1)C1CCN(C2CCC2)CC1 | -73.7
CSc1ccc(CN(C)CC(=O)NC(C)c2ccccc2)cc1 (stereo not shown) | -83.9
NC(=O)c1nn(-c2ccccc2)nc1N | 0.947
Cc1ccc(NC(=S)N2CCC(NC(=O)c3cccc(F)c3)CC2)cc1 | -24.9
O=C(NCCOc1cccc2cccnc12)c1cccs1 | -12.8
O=C(c1cc2nc(-c3ccccc3)cc(-c3ccccc3)n2n1)N1CCN(C(=O)c2ccco2)CC1 | -56.9
CN(CCOc1ccc(Cl)cc1)Cc1cccc(S(=O)(=O)N(C)C)c1 | -56.5

SMILES | hERG current change (%, negative = inhibition) at 10uM [%]
CCC(C)NC(=O)COC(=O)c1cccnc1Nc1ccccc1F (stereo not shown) | 8.21
CNS(=O)(=O)c1cccc(C(=O)NCC2(N3CCCCC3)CCCCC2)c1 | -18.3
OC1(c2ccc3c(c2)OCO3)CCN(Cc2ccccn2)CC1 | -6.96
CCC(=O)NNc1ncnc2ccccc12 | 9.38
Cc1nc2ncnn2c(Nc2ccc3c(c2)OCO3)c1Cc1ccccc1 | -55.1
Cc1cc(C)c2nc(SC3CCOC3=O)cc(C)c2c1 (stereo not shown) | 4.23
CC(C)(C)OC(=O)CNC(=O)c1nc[nH]c1C(=O)NCC(=O)OC(C)(C)C | 3.98
COc1ccccc1Nc1nnc(SCc2nnc(-c3cc(OC)c(OC)c(OC)c3)o2)s1 | -21.7
CC(CNC(=O)c1ccc(OC2CCN(Cc3ccccn3)CC2)cc1)c1ccccc1 (stereo not shown) | -76.5
COc1ccccc1NC(=O)CSc1nnc(C)n1CCc1ccccc1 | -14.3
Cc1cc(OCCSc2nnc(-c3cccs3)n2C)ccc1Cl | -22.5
CCCSc1nc2c(c(=O)[nH]c(=O)n2C)n1Cc1ccccc1 | -17.4
COc1ccc(N2CCN(C(=O)CC34CC5CC(CC(C5)C3)C4)CC2)c([N+](=O)[O-])c1 | 0.229
O=C(O)C(F)(F)F.O=C1C(Cc2ccccc2)Nc2ncnc(N3CCN(c4ccccc4)CC3)c2N1Cc1ccc(Cl)cc1 (stereo not shown) | 0.92
CCSc1nn2c(=O)c3ccccc3nc2s1 | -13.2
CC(NCCO)C(=O)C12CC3CC(CC(C3)C1)C2.Cl (stereo not shown) | 13.1
CC(C)(C)NC(=O)Cn1nnc(-c2ccc(Cl)cc2)n1 | 2.32
CC(C)(C)C(=O)Cn1ncc(N2CCOCC2)c(Cl)c1=O | -71.9
O=C(NNC(=O)c1ccc(S(=O)(=O)N2CCOCC2)cc1)c1ccccc1 | 17.5
CCCCCn1c(SCC(=O)OCC)nc2cc(C(=O)N3CCC(C(N)=O)CC3)ccc2c1=O | -58.4
CS(=O)(=O)N(CC(=O)NC1CCCCCC1)Cc1ccccc1 | -1.26
